Here are results for 8 compounds from PubChem BioAssay.

Active and inactive are the calls of the source. Unless noted, how the calls were made is not given here.

In assay [1] the test system is Wnt5a (protein binding on small-molecule microarray). The assay can be described thus: Wnt5a binders on small-molecule microarray, primary screen, biophysical, 635/667 nm fluorescence (AID 1142).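 Further: fluorescence read at 667 nm with signal to noise per printed feature.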 Conditions: 635 nm fluorescence, higher = more signal.
Assay [2] in a line: cell viability in Huh7 cells, primary screen, cytotoxicity control for HCV replication inhibitor project, CellTiter-Glo luminescence, basal, 48 h (AID 1143).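 Further: Huh7 hepatoma cells carrying a hepatitis C replication reporter with no stimulus; test concentration not given here.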 The following applies: Huh7 HCV replicon, higher = more signal, called active from +8 up or from −8 down.
The nature of assay [3]: P. aeruginosa biofilm formation inhibitors, primary screen, PAO1 strain, BacTiter-Glo luminescence, LB-PBS (AID 1144). The following applies: 12 h, higher = more signal.
The nature of assay [4]: CREB reporter modulators without forskolin, primary screen, cell-based, PC12, CRE-LacZ reporter, unstimulated (AID 1145). Conditions: no forskolin, luminescence, 4.5 h, higher = more signal, called active from +8 up or from −8 down.
A short description of assay [5]: CREB reporter modulators under forskolin, primary screen, cell-based, PC12, CRE-LacZ reporter, forskolin-stimulated (AID 1146).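 Further: PC12 cells with 6xCRE LacZ reporter stimulated by forskolin 10 µM; beta-galactosidase reporter signal reflecting CREB driven transcription.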 The following applies: luminescence, 4.5 h, higher = more signal, called active from +8 up or from −8 down.
Assay [6] concerns the target Streptavidin (Streptomyces avidinii) (UniProt P22629). The assay can be described thus: streptavidin binders on small-molecule microarray, primary screen, artefact control for SMM compound annotation, biophysical, 635/667 nm fluorescence (AID 1147).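 Further: signal reflects streptavidin binding to arrayed compounds as a control protein.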 Conditions: streptavidin binding, higher = more signal.
The nature of assay [7]: small-molecule binders of probe aInhba, primary screen, biochemical, small-molecule microarray, 635/667 nm fluorescence (AID 1148).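 Further: score merges 667nm spot fluorescence with signal-to-noise for antibody binding to printed compounds.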 The following applies: higher = more signal.
Assay [8] deals with Torsin-1A (Homo sapiens) (UniProt O14656). The assay can be described thus: torsin A binders from cell lysate, primary screen, small-molecule microarray, wild-type, 635/667 nm (AID 1149). Conditions: COS7 hTOR1A-WT lysate, 635 nm fluorescence, higher = more signal.
Assay [9] has the same target. Put plainly: small-molecule binders of mutant TOR1A in lysate, primary screen, cell lysate, small-molecule microarray, COS7 lysate, 635/667 nm fluorescence (AID 1150).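 Further: score pools 667 nm emission and signal to noise measuring lysate protein binding.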 Conditions: COS7 hTOR1A mutant lysate, 635 nm fluorescence, higher = more signal.
The test system of assay [10] is Sonic hedgehog protein (Shh). Put plainly: small-molecule binders of Shh protein, primary screen, biochemical, small-molecule microarray, 635/667 nm fluorescence (AID 1151).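 Further: Shh protein binding to compounds spotted on small-molecule microarray slides; score combines spot fluorescence intensity with signal-to-noise across triplicate slides.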 The following applies: small-molecule microarray binding, 635 nm fluorescence; higher = more signal.
Assay [11] in a line: E. coli DRC41 culture turbidity changes, primary screen, E. coli filamentation inducer project, strain DRC41, OD650, 48 h (AID 1152).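 Further: E. coli MC1000 strain DRC41 lacking acrAB efflux pump and sulA.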 The following applies: E. coli DRC41 (acrAB sulA), higher = more signal, called active from +8 up or from −8 down.
Assay [12] in a line: small-molecule binders of probe aLefty1, primary screen, biochemical, small-molecule microarray, 635/667 nm fluorescence (AID 1153).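 Further: score merges spot fluorescence with signal-to-noise ratio from the scanned slide images.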 Conditions: higher = more signal.
Assay [13] can be described thus: PSAC antagonists in infected red cells, primary screen, cell-based, P. falciparum Indochina, OD700, 1 h (AID 1154). The following applies: P. falciparum Indochina infected RBC osmotic lysis, higher = more signal, called active from +8 up or from −8 down.
Assay [14] can be described thus: PSAC antagonists in infected red cells, primary screen, cell-based, P. falciparum Indochina, OD700, 2 h (AID 1155).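 Further: lysis reports solute entry through the parasite surface anion channel PSAC; channel blockers reduce lysis of infected cells.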 Conditions: P. falciparum Indochina infected erythrocytes, osmotic lysis OD700; higher = more signal, called active from +8 up or from −8 down.
Assay [15] is described as follows: osmotic lysis modulators in infected erythrocytes, primary screen, PSAC antagonist project, cell-based, P. falciparum Indochina, OD700, 3 h (AID 1156). The following applies: higher = more signal, called active from +8 up or from −8 down.
The nature of assay [16]: PSAC antagonists in infected red cells, primary screen, cell-based, P. falciparum Indochina, OD700, 18 h (AID 1157). The following applies: P. falciparum Indochina infected erythrocytes, osmotic lysis OD700, 18 h; higher = more signal, called active from +8 up or from −8 down.
A short description of assay [17]: modulators of S6 phosphorylation in cells, primary screen, cell-based, A549, cytoblot, luminescence, serum-stimulated (AID 1158).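 Further: serum-stimulated A549 lung adenocarcinoma cells; signal is phosphorylated S6 detected by cytoblot immunostaining with HRP secondary.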 The following applies: A549 phospho-S6 cytoblot, 5 h, higher = more signal.
For assay [18], the target named is NADPH oxidase 2 (Homo sapiens) (UniProt P04839). Put plainly: NOX2-dependent H2O2 signal modulators, primary screen, NOX inhibitor project, cell-based, HEK293-NOX2, PMA-stimulated, Amplex Red fluorescence (AID 1159). Further: test concentration not given here. Conditions: 45 min, higher = more signal, called active from +8 up or from −8 down.
Assay [19] has as its target NADPH oxidase 4 (Homo sapiens) (UniProt Q9NPH5). The assay can be described thus: NOX4-dependent H2O2 signal modulators, primary screen, NOX inhibitor project, cell-based, HEK293-NOX4, tetracycline-induced, Amplex Red fluorescence (AID 1160). The following applies: 45 min, higher = more signal, called active from +8 up or from −8 down.
Assay [20] deals with NADPH oxidase 5 (Homo sapiens) (UniProt Q96PH1). Put plainly: NOX5-dependent H2O2 signal modulators, primary screen, NOX inhibitor project, cell-based, HEK293-NOX5, Amplex Red fluorescence (AID 1161). The following applies: HEK293-NOX5, ionomycin, 45 min, higher = more signal.
Sequence of NADPH oxidase 5 (Homo sapiens) (Q96PH1 whole entry, looked up): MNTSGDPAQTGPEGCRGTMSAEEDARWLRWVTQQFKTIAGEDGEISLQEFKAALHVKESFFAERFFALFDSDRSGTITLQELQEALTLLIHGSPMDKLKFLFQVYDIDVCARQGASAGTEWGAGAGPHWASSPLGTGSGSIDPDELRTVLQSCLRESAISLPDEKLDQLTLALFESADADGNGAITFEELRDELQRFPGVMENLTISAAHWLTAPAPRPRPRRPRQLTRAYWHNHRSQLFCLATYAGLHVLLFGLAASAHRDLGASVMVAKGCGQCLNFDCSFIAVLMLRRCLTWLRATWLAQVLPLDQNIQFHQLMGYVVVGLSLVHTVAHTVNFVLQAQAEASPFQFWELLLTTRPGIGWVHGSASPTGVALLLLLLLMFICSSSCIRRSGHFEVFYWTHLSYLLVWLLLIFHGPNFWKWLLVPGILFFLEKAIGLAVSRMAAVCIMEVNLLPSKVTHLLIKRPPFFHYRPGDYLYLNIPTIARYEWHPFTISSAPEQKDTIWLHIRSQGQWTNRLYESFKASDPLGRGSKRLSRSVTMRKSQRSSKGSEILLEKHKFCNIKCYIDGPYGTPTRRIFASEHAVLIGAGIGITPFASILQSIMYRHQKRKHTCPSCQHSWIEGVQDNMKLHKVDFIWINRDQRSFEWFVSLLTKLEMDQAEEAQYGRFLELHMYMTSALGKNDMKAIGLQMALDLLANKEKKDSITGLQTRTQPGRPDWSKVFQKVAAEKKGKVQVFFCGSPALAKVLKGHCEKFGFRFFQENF

Sequence of Streptavidin (Streptomyces avidinii) (P22629 whole entry, looked up): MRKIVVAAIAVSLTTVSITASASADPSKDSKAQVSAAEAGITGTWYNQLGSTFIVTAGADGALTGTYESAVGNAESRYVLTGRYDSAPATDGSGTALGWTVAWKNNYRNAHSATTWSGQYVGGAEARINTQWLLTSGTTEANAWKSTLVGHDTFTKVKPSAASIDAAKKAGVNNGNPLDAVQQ
Sequence of NADPH oxidase 4 (Homo sapiens) (Q9NPH5 whole entry, looked up): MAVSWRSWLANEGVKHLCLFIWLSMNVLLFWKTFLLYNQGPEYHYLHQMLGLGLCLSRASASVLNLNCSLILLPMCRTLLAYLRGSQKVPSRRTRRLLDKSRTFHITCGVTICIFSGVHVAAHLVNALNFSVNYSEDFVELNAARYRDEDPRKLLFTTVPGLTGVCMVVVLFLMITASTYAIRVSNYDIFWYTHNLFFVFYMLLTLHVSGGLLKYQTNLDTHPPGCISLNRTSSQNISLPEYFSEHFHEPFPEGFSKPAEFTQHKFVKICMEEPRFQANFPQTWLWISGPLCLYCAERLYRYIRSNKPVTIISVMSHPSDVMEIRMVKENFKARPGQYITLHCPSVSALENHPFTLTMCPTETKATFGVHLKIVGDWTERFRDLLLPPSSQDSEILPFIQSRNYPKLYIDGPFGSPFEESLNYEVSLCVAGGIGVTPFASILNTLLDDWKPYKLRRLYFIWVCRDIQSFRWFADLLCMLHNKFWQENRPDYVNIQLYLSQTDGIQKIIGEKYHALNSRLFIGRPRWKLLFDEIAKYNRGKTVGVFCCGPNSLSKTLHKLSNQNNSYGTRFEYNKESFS
Sequence of Torsin-1A (Homo sapiens) (O14656 whole entry, looked up): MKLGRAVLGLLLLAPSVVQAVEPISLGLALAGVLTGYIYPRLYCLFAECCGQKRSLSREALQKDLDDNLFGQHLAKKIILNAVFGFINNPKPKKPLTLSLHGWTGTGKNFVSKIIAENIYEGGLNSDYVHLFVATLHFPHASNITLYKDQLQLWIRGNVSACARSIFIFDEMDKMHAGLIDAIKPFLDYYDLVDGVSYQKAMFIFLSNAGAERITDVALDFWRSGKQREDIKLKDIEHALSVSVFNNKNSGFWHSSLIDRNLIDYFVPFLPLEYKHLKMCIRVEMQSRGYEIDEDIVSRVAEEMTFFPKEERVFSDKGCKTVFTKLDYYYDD
Sequence of NADPH oxidase 2 (Homo sapiens) (P04839 whole entry, looked up): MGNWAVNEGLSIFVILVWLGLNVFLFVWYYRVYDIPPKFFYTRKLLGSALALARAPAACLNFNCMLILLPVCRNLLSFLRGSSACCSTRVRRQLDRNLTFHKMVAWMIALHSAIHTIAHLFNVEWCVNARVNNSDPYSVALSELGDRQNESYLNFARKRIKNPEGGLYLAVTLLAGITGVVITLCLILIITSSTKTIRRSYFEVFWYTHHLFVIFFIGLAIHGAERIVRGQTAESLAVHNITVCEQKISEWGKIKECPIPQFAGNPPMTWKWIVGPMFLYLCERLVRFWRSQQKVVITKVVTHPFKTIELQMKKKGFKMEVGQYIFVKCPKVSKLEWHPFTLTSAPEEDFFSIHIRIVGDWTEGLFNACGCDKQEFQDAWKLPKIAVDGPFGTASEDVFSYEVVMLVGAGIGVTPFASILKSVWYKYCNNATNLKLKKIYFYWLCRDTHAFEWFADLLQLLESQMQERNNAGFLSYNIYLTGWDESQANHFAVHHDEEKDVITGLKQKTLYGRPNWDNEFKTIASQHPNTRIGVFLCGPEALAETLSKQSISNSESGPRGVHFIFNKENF

Regarding `COCCCNC(=O)[C@@]1(c2ccc([N+](=O)[O-])cc2)CC(=O)N(C(C)C)[C@@H]1c1ccc(CO)cc1`, the composite z-score in assay [1] was 0.0039; in [6], -0.934; in assay [7], 0.315; in [8], 0.722; in [9], 1.05; in assay [10], 0.0776. The same compound returned a composite z-score in [12] of 0.125. The z-score is 0.433 (inactive) in assay [2]; 0.797 (inactive) in [3]; 0.495 (inactive) in assay [4]; 0.0212 (inactive) in assay [5]; 0.569 (inactive) in [11]; 0.481 (inactive) in assay [13]. Also, the z-score in assay [14] was -0.135 (inactive); in assay [15], -0.288 (inactive); in [16] it was -0.0629 (inactive); in assay [17], 0.361; in [18], -0.635 (inactive); in [19], 0.726 (inactive). In addition, the z-score in [20] is -0.0684.
As to `CC(=O)NCCCC[C@@H]1NC(=O)[C@H]2C[C@@H](C(=O)NCCCCCNC(=O)CS)[C@@H](c3cccc(OCCO)c3)N2C1=O`, the composite z-score in [1] is -0.0417; in assay [6], -0.155; in assay [7] it was -0.128; in [8], 0.498; in assay [9] it was 0.092; in [10], 1.74. This compound also registered a composite z-score in [12] of -0.0573. In addition, the z-score in assay [2] was 0.321 (inactive); in [3], -0.93 (inactive); in [4], -0.13 (inactive); in assay [5] it was 0.908 (inactive); in [11], -0.486 (inactive); in assay [13], 1.85 (inactive). In addition, the z-score was 0.461 (inactive) in assay [14]; -0.369 (inactive) in assay [15]; 0.227 (inactive) in assay [16]; 0.0439 in assay [17]; 1.87 (inactive) in assay [18]; 0.825 (inactive) in assay [19]. This compound came in with a z-score in assay [20] of 0.697.
Regarding `COCCOC(=O)N1C(=O)[C@@]2(c3cc(C#CC4(O)CCCCCC4)ccc31)[C@H](c1ccc(OCCO)cc1)N1[C@H](c3ccccc3)[C@H](c3ccccc3)OC(=O)[C@H]1[C@@H]2C(=O)Nc1nc2ccccc2s1`, the composite z-score is 0.544 in [1]; 0.945 in assay [6]; 0.134 in assay [7]; 0.494 in [8]; 0.734 in assay [9]; 1.84 in assay [10]. In [12], this compound showed a composite z-score of 0.718. Moreover, the z-score in assay [2] is -1.39 (inactive); in assay [3], 0.3 (inactive); in [4], -0.337 (inactive); in assay [5], 0.138 (inactive); in assay [11] it was -0.595 (inactive); in assay [13], 2.53 (inactive). The z-score in assay [14] is 2.08 (inactive); in assay [15], 0.834 (inactive); in assay [16] it was 1.53 (inactive); in assay [17], -0.652; in assay [18] it was 0.549 (inactive); in assay [19], 0.131 (inactive). Further, the z-score in assay [20] turned out to be 1.94.
As for `COC(=O)C1=CC(CCCO)=CC(C)N(Cc2cccc(OC(F)(F)F)c2)C=C1C(=O)OC` (stereo not given), the composite z-score is 0.145 in assay [1]; 0.747 in [6]; -0.001 in [7]; -0.148 in assay [8]; 0.47 in [9]; -0.681 in [10]. In addition, the composite z-score in [12] came out at 0.248. Besides, the z-score in [2] is -1.07 (inactive); in [3], -0.117 (inactive); in assay [4], -0.168 (inactive); in [5], 0.308 (inactive); in [11] it was -0.0692 (inactive); in assay [13], 2.3 (inactive). For the same compound, the z-score was 0.192 (inactive) in [14]; 0.983 (inactive) in [15]; 0.5 (inactive) in [16]; -0.334 in [17]; 0.159 (inactive) in assay [18]; -0.317 (inactive) in assay [19]. This compound also registered a z-score in assay [20] of 0.859.
Consider `CC(C)OC(=O)CC(=O)CC(O)c1ccc([N+](=O)[O-])cc1` (stereo not given), for which the composite z-score in [1] was 0.0008; in [6] it was -0.402; in assay [7] it was -0.0044; in assay [8] it was 0.913; in assay [9], 0.113; in [10], -0.514. Further, the composite z-score in [12] came out at 0.0509. The z-score is -0.824 (inactive) in assay [2]; 0.402 (inactive) in assay [3]; 1.03 (inactive) in [4]; 1.59 (inactive) in assay [5]; -0.314 (inactive) in assay [11]; 1.92 (inactive) in [13]. Besides, the z-score in [14] is 0.586 (inactive); in assay [15], 0.0451 (inactive); in [16], 0.438 (inactive); in assay [17] it was -0.243; in assay [18], 0.0696 (inactive); in assay [19] it was 0.66 (inactive). Moreover, the z-score in assay [20] was 0.39.
For `COc1ccc(C(=O)Nc2cccc(CN3C(=O)[C@]4(O[C@H](CCn5cc([C@H](O)c6ccccc6)nn5)[C@@H]([Si](C)(C)c5ccc(OC)cc5)[C@@H]4C)c4ccccc43)c2)cc1`, the composite z-score was 0.194 in [1]; 0.192 in [6]; -0.183 in assay [7]; 0.0107 in assay [8]; 0.205 in [9]; 1.69 in assay [10]. Besides, the composite z-score in assay [12] stood at 0.051. In addition, the z-score was -7.81 (inactive) in assay [2]; -0.568 (inactive) in assay [3]; -0.36 (inactive) in assay [4]; -0.413 (inactive) in assay [5]; 0.959 (inactive) in [11]; 1.23 (inactive) in assay [13]. Also, the z-score is 0.0918 (inactive) in [14]; 1.82 (inactive) in [15]; -0.209 (inactive) in [16]; 0.871 in [17]; -0.498 (inactive) in assay [18]; 0.245 (inactive) in assay [19]. The z-score in assay [20] is -0.305.
As to `O=C1O[C@H](c2ccccc2)[C@H](c2ccccc2)N2[C@H]1[C@@H](C(=O)Nc1nc3ccccc3s1)[C@]1(C(=O)Nc3ccc(C#CC4=CCCCC4)cc31)[C@H]2c1ccc(O)cc1`, the composite z-score is 0.357 in assay [1]; 1.24 in [6]; -0.103 in [7]; -0.253 in [8]; 0.335 in assay [9]; 1 in assay [10]. Also, in assay [12], the composite z-score came to 0.122. Further, the z-score in [2] is -4.09 (inactive); in assay [3] it was -0.922 (inactive); in assay [4] it was -0.671 (inactive); in [5] it was 0.0225 (inactive); in assay [11], 2.68 (inactive); in [13], -0.559 (inactive). Moreover, the z-score is -0.0042 (inactive) in assay [14]; -0.715 (inactive) in assay [15]; 0.193 (inactive) in assay [16]; 1.26 in assay [17]; 0.878 (inactive) in [18]; 0.214 (inactive) in assay [19]. This compound gave a z-score in assay [20] of 0.191.
On to `[N-]=[N+]=NCc1ccccc1C[C@@]1(C(=O)N2CCCCC2)N=C(c2ccc(OCCCO)cc2)O[C@@H]1c1ccccc1CN=[N+]=[N-]`, for which the composite z-score in assay [1] is 0.599; in assay [6], 0.721; in assay [7], 0.153; in assay [8], 0.362; in assay [9] it was -0.0699; in [10], -0.306. The compound also returned a composite z-score in assay [12] of 0.254. In addition, the z-score in assay [2] is -4.29 (inactive); in [3], 0.87 (inactive); in [4] it was -0.114 (inactive); in assay [5] it was 0.872 (inactive); in [11] it was 0.464 (inactive); in [13], 27.5 (active). In addition, the z-score was 19.6 (active) in [14]; 3.4 (inactive) in assay [15]; 2.31 (inactive) in assay [16]; -0.276 in assay [17]; -1.29 (inactive) in [18]; -0.467 (inactive) in [19]. In assay [20], this compound had a z-score of -0.859.
